Drawing on PubChem BioAssay (NCATS), this text covers Potency, outcome and activity change, negative = cytotoxicity for 39 compounds.

Records with an inconclusive call do not appear. Where a call stands in place of a potency, no number is given. Values without a mark were called inactive. Activity calls are given as the source filed them. Calls come from the whole dose curve; as a rule, active = well fitted curve in the direction sought with a large enough effect; inconclusive = small, poorly fitted or top-dose-only effect, or another doubt; inactive = no such curve, though single readings can be large; an effect the other way counts as inactive or inconclusive. Where a SMILES comes first, the peptide text is derived from it. The star is where a group is joined. Cbz = O=C(OCc1ccccc1)*; CH2F = FC*

The first assay is described as follows: P-glycoprotein substrates identified in KB-3-1 adenocarcinoma cell line, qHTS therapeutic library screen (AID 1346986). Note: nearly all actives have a fitted effect of over 60% in size. Particulars: KB-3-1 parental cells viability, CellTiter-Glo, 72 h; series mostly up to 44.5 µM. In outline:
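KB-3-1 parental cells and P-gp-overexpressing KB-8-5-11 (colchicine omitted during assay) plated at 500 cells/well, dosed in dose-response, incubated 72 h at 37 degree C. CellTiter-Glo luminescence read; KB-8-5-11 also tested with tariquidar.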
Background: In qHTS, concentration-response curves come from the screen itself.
For `CC1(CO)CCCC2(C)C3COC(=O)C3=CC(O)C12` (configuration not stated), the Potency entry is “inactive”.

Regarding `C=C1C(=O)OC2CC(COC(=O)C(C)C)=C(C(C)CCCOC(C)=O)[C@@H](OC(C)=O)C12` (some centres not stated), the Potency result is “inactive”.

On to `CC(C/C=C/C(C)(C)O)C1CCC(C)(O)C(O)C1` (configuration not stated), for which the Potency result was “inactive”.

Turning to `CCNC(=O)OC1CCN(c2nncc3cc(OC)c(OC)cc23)CC1`, the Potency entry was “inactive”.

On to `C=C1CC[C@H]2[C@@](C)(CCC(O)[C@@]2(C)CO)[C@@H]1/C=C/C(=C\C(=O)O)C(=O)O` (some centres not stated), for which the Potency entry was “inactive”.

Consider `COc1cc(/C=C/C(=O)OC[C@H]2O[C@@H](OC3CC(C)=C(C(=O)O)C(C)(C)C3)[C@H](O)[C@@H](O)[C@@H]2O)cc(OC)c1O` (some centres not stated), for which the Potency entry is “inactive”.

As for `CC1(C)C2CC[C@]3(C)C(C(=O)C=C4[C@H]5C[C@@](C)(C(=O)O)CC[C@]5(C)CC[C@]43C)[C@@]2(C)CC[C@@H]1O` (some centres not stated), the Potency result is “inactive”.

Take `C/C=C1/[C@H](O[C@@H]2O[C@H](CO)[C@@H](O)[C@H](O)[C@H]2O)OC=C(C(=O)OC)[C@H]1CC(=O)OCCc1ccc(OC(=O)C[C@@H]2C(C(=O)OC)=CO[C@@H](O[C@@H]3O[C@H](CO)[C@@H](O)[C@H](O)[C@H]3O)/C2=C/C)cc1`: the outcome is “inactive [at 9.29 µM]”.

For `COC(=O)C[C@@H]1C(C(=O)O)=CO[C@@H](O[C@@H]2O[C@H](CO)[C@@H](O)[C@H](O)[C@H]2O)/C1=C\COC(=O)/C=C/c1ccc(O)c(OC)c1`, the Potency result is “inactive”.

As for `CC1(C)C=Cc2c(ccc3c2[N+]([O-])=C2C3(O)CC34NC(=O)C5(CCCN5C3=O)CC4C2(C)C)O1` (configuration not stated), the Potency entry was “inactive”.

With `COC(=O)CC[C@H](NC(=O)[C@H](CC(C)C)NC(=O)OCc1ccccc1)C(=O)N[C@@H](Cc1cnc[nH]1)C(=O)N[C@@H](CC(=O)OC)C(=O)CF` (Cbz-LE(OMe)HD(OMe)-CH2F), the outcome was “inactive [at 9.29 µM]”.

Regarding `COC(=O)[C@]1(Cc2ccc(O)c(CC=C(C)C)c2)OC(=O)C(O)=C1c1ccc(O)cc1`, the Potency entry is “inactive”.

Take `C/C(=C\CCC1(C)C2CC3C(C2)C31C)C(=O)O` (configuration not stated): the Potency result is “inactive”.

Take `CC/C=C/C=C/C1(C)OC(CC(CO)OC)=CC1=O` (configuration not stated): the Potency entry was “inactive”.

Consider `CC1OC(OC2CCC3(C)C(CCC4(C)C3C=CC35OCC6(CCC(C)(C)CC63)CCC45C)C2(C)CO)C(OC2OC(CO)C(O)C(O)C2O)C(O)C1OC1OC(CO)C(O)C(O)C1O` (configuration not stated), for which the outcome is “inactive [at 9.29 µM]”.

For the compound `CC[C@@H](Nc1c(Nc2cccc(C(=O)N(C)C)c2O)c(=O)c1=O)c1ccc(C)o1`, the Potency entry is “inactive”.

For `CC(CC(C)O[C@@H]1O[C@H](CO)[C@@H](O)[C@H](O)[C@H]1O)OC(=O)/C=C/c1ccc(O)cc1` (some centres not stated), the Potency entry was “inactive”.

On to `Cc1c(-c2ccc3c(c2)OCO3)oc2ccc(C(O)C(C)O)cc12` (configuration not stated), for which the Potency entry was “inactive”.

In the case of `CC1=C2C(=O)C=C(CO)C2[C@H]2OC(=O)[C@H](C)[C@@H]2[C@@H](OC(=O)Cc2ccc(O)cc2)C1` (some centres not stated), the Potency result was “inactive”.

For `CC1CCC2(C(=O)OC3OC(CO)C(O)C(O)C3O)CCC3(C)C(=CCC4C5(C)CCC(O)C(C)(CO)C5CCC43C)C2C1(C)O` (configuration not stated), the Potency entry was “inactive”.

`CC1CC2(O)OC(=O)C3=C2C(CCC3)[C@@]12C[C@@H](c1ccoc1)OC2=O` (some centres not stated): the Potency entry was “inactive”.

`O=C(N[C@@H]1CC[C@@H](c2cccc(F)c2F)CN(CC(F)(F)F)C1=O)N1CCC(n2c(=O)[nH]c3ncccc32)CC1`: the Potency entry is “inactive”.

As to `CC(C)(O)C1CC=C(C(=O)OC[C@H]2O[C@@H](Oc3cc(C(=O)O)cc(O)c3O)[C@H](O)[C@@H](O)[C@@H]2O)CC1` (some centres not stated), the Potency entry is “inactive”.

With `O=C(Cn1c2ccccc2c2nc3n(c(=O)c21)CCS3)N1CCCC1`, the Potency result was “inactive”.

As for `CC1(C)CC[C@]2(C(=O)O[C@@H]3O[C@H](CO)[C@@H](O)[C@H](O)[C@H]3O)CC[C@]3(C)C(=CCC4[C@@]5(C)C[C@@H](O)[C@H](O)[C@@](C)(CO)C5[C@H](O)C[C@]43C)C2[C@@H]1O` (some centres not stated), the Potency result is “inactive”.

Regarding `COC(=O)C1=CO[C@@H](O[C@@H]2O[C@H](CO)[C@@H](O)[C@H](O)[C@H]2O)[C@@H]2[C@@H](C)[C@@H](O)C(O)[C@H]12` (some centres not stated), the Potency entry was “inactive”.

As to `COc1ccc(OC)c(C2C(C#N)=C(N)Oc3n[nH]c(-c4ccc5ccccc5c4)c32)c1` (configuration not stated), the Potency entry is “inactive”.

In the case of `CC(=O)OC1CC2C(C)(C)C(=O)C=CC2(C)C2CC(=O)C3=C(CCC3C3=CC(O)OC3=O)C12C` (configuration not stated), the Potency entry is “inactive”.

On to `C=C1C2(C)CC3C4(C)C=CC(=O)OC(C)(C)C4CCC3(C)C1(C(=O)OC)C(=O)C(C)(O)C2=O` (configuration not stated), for which the Potency result was “inactive”.

On to `COc1ccc(-c2ccn(CC[C@](C)(C(=O)NO)S(C)(=O)=O)c(=O)c2)c(F)c1`, for which the Potency entry is “inactive”.

With `O=C(/C=C/N1C[C@@H]2C[C@@H]1CN2c1ccccn1)c1ccccc1O`, the Potency result was “inactive”.

The next assay in a line: P-glycoprotein substrates identified in KB-8-5-11 adenocarcinoma cell line, qHTS therapeutic library screen (AID 1346987). Note: nearly all actives have a fitted effect of over 65% in size. Particulars: KB-8-5-11 (P-gp overexpressing) viability, CellTiter-Glo, 72 h; series mostly up to 44.5 µM. In short, it runs like this: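 KB-8-5-11: colchicine-selected sub-line of KB-3-1 over-expressing P-gp; assay medium lacked colchicine. 72 h drug exposure at 37 degree C, CellTiter-Glo.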
As for `C/C=C(/C)C(=O)O[C@@H]1C[C@@H](OC(=O)/C(C)=C\C)[C@@]2(C)C3C(=O)C=C(C)C2C3C1(C)C`, the Potency result was “inactive”.

`CCOC(=O)C1=C(N)Oc2ccc(Cl)cc2C1C(C#N)C(=O)OCC` (configuration not stated): the Potency entry is “inactive”.

With `C[C@H]1CC[C@@]2(OC1)O[C@H]1CC3C4CC[C@H]5C[C@@H](O)CC[C@]5(C)C4CC(=O)[C@]3(C)[C@H]1[C@@H]2C` (some centres not stated), the Potency result was “inactive”.

Take `CC1OC(OC2C(OC3C(O[C@H]4CC[C@@]5(C)C(CC[C@]6(C)C5C(=O)CC5=C7CC(C)(C)CC(O)[C@]7(C)CC[C@]56C)C4(C)C)OC(C(=O)O)C(O)C3O)OCC(O)C2O)C(O)C(O)C1O` (some centres not stated): the outcome was “inactive [at 9.29 µM]”.

For the compound `CCC/C=C/C=C/C1CC(O)C(O)C(=O)C1CO` (configuration not stated), the Potency entry is “inactive”.

On to `CC1(C)CC[C@]2(C(=O)O[C@@H]3O[C@H](CO)[C@@H](O)[C@H](O)[C@H]3O)CC[C@]3(C)C(=CCC4[C@@]5(C)CC[C@H](O[C@@H]6O[C@H](C(=O)O)[C@@H](O)[C@H](O)[C@H]6OC6OC(CO)C(O)C(O)C6O)C(C)(C)C5CC[C@]43C)[C@@H]2C1` (some centres not stated), for which the outcome was “inactive [at 9.29 µM]”.

`Cc1ncc([N+](=O)[O-])n1C[C@H](O)CN1CCOCC1`: the Potency result was “inactive”.

In the case of `CC1(C)CC[C@]2(C(=O)O[C@@H]3O[C@H](CO[C@@H]4O[C@H](CO[C@@H]5O[C@H](CO)[C@H](O)[C@H](O)[C@H]5O)[C@@H](O)[C@H](O)[C@H]4O)[C@@H](O)[C@H](O[C@@H]4O[C@H](CO)[C@@H](O)[C@H](O)[C@H]4O)[C@H]3O)[C@H](O)C[C@]3(C)C(=CCC4[C@@]5(C)CC[C@H](O[C@@H]6OC[C@@H](O)[C@H](O)[C@H]6O)[C@@](C)(C(=O)O)C5CC[C@]43C)[C@@H]2C1` (some centres not stated), the outcome is “inactive [at 9.29 µM]”.

`CC1(CO)CCCC2(C)C3COC(=O)C3=CC(O)C12` (configuration not stated): the Potency entry was “inactive”.

`C=C1C(=O)OC2CC(COC(=O)C(C)C)=C(C(C)CCCOC(C)=O)[C@@H](OC(C)=O)C12` (some centres not stated): the Potency entry is “inactive”.

`CC(C/C=C/C(C)(C)O)C1CCC(C)(O)C(O)C1` (configuration not stated): the Potency entry is “inactive”.

As for `CCNC(=O)OC1CCN(c2nncc3cc(OC)c(OC)cc23)CC1`, the Potency entry is “inactive”.

Regarding `C=C1CC[C@H]2[C@@](C)(CCC(O)[C@@]2(C)CO)[C@@H]1/C=C/C(=C\C(=O)O)C(=O)O` (some centres not stated), the Potency entry was “inactive”.

For `COc1cc(/C=C/C(=O)OC[C@H]2O[C@@H](OC3CC(C)=C(C(=O)O)C(C)(C)C3)[C@H](O)[C@@H](O)[C@@H]2O)cc(OC)c1O` (some centres not stated), the Potency entry is “inactive”.

`CC1(C)C2CC[C@]3(C)C(C(=O)C=C4[C@H]5C[C@@](C)(C(=O)O)CC[C@]5(C)CC[C@]43C)[C@@]2(C)CC[C@@H]1O` (some centres not stated): the Potency result is “inactive”.

In the case of `C/C=C1/[C@H](O[C@@H]2O[C@H](CO)[C@@H](O)[C@H](O)[C@H]2O)OC=C(C(=O)OC)[C@H]1CC(=O)OCCc1ccc(OC(=O)C[C@@H]2C(C(=O)OC)=CO[C@@H](O[C@@H]3O[C@H](CO)[C@@H](O)[C@H](O)[C@H]3O)/C2=C/C)cc1`, the activity change, negative = cytotoxicity is 6.56% [at 9.29 µM].

For `COC(=O)C[C@@H]1C(C(=O)O)=CO[C@@H](O[C@@H]2O[C@H](CO)[C@@H](O)[C@H](O)[C@H]2O)/C1=C\COC(=O)/C=C/c1ccc(O)c(OC)c1`, the Potency result was “inactive”.

As for `CC1(C)C=Cc2c(ccc3c2[N+]([O-])=C2C3(O)CC34NC(=O)C5(CCCN5C3=O)CC4C2(C)C)O1` (configuration not stated), the Potency result is “inactive”.

Take `COC(=O)CC[C@H](NC(=O)[C@H](CC(C)C)NC(=O)OCc1ccccc1)C(=O)N[C@@H](Cc1cnc[nH]1)C(=O)N[C@@H](CC(=O)OC)C(=O)CF` (Cbz-LE(OMe)HD(OMe)-CH2F): the activity change, negative = cytotoxicity was 6.58% [at 9.29 µM].

As for `COC(=O)[C@]1(Cc2ccc(O)c(CC=C(C)C)c2)OC(=O)C(O)=C1c1ccc(O)cc1`, the Potency entry was “inactive”.

In the case of `C/C(=C\CCC1(C)C2CC3C(C2)C31C)C(=O)O` (configuration not stated), the Potency entry was “inactive”.

As for `CC/C=C/C=C/C1(C)OC(CC(CO)OC)=CC1=O` (configuration not stated), the Potency result is “inactive”.

Take `CC1OC(OC2CCC3(C)C(CCC4(C)C3C=CC35OCC6(CCC(C)(C)CC63)CCC45C)C2(C)CO)C(OC2OC(CO)C(O)C(O)C2O)C(O)C1OC1OC(CO)C(O)C(O)C1O` (configuration not stated): the activity change, negative = cytotoxicity is 2.86% [at 9.29 µM].

For the compound `CC[C@@H](Nc1c(Nc2cccc(C(=O)N(C)C)c2O)c(=O)c1=O)c1ccc(C)o1`, the Potency result was “inactive”.

`CC(CC(C)O[C@@H]1O[C@H](CO)[C@@H](O)[C@H](O)[C@H]1O)OC(=O)/C=C/c1ccc(O)cc1` (some centres not stated): the Potency entry was “inactive”.

As for `Cc1c(-c2ccc3c(c2)OCO3)oc2ccc(C(O)C(C)O)cc12` (configuration not stated), the Potency result was “inactive”.

Take `CC1=C2C(=O)C=C(CO)C2[C@H]2OC(=O)[C@H](C)[C@@H]2[C@@H](OC(=O)Cc2ccc(O)cc2)C1` (some centres not stated): the Potency entry was “inactive”.

As for `CC1CCC2(C(=O)OC3OC(CO)C(O)C(O)C3O)CCC3(C)C(=CCC4C5(C)CCC(O)C(C)(CO)C5CCC43C)C2C1(C)O` (configuration not stated), the Potency entry was “inactive”.

For `CC1CC2(O)OC(=O)C3=C2C(CCC3)[C@@]12C[C@@H](c1ccoc1)OC2=O` (some centres not stated), the Potency entry is “inactive”.

For the compound `O=C(N[C@@H]1CC[C@@H](c2cccc(F)c2F)CN(CC(F)(F)F)C1=O)N1CCC(n2c(=O)[nH]c3ncccc32)CC1`, the Potency entry is “inactive”.

Regarding `CC(C)(O)C1CC=C(C(=O)OC[C@H]2O[C@@H](Oc3cc(C(=O)O)cc(O)c3O)[C@H](O)[C@@H](O)[C@@H]2O)CC1` (some centres not stated), the Potency result was “inactive”.
